Assay results published in ChEMBL document CHEMBL4888484, “Replenishing the malaria drug discovery pipeline: Screening and hit evaluation of the MMV Hit Generation Library 1 (HGL1) against asexual blood stage Plasmodium falciparum ,using a nano luciferase reporter read-out” (2022).
About 420 (8.8%) of roughly 4,800 compounds showed an effect of 50% or more. What follows is part of a selection rich in strong results, with near analogues and random picks from the rest.

These compounds were tested on Plasmodium falciparum (assay: Confirmatory screen in NF54 nanoGlo assay, in single point, at 2uM, 72h). Conditions: timepoint 72 hour.
Assay type: functional, Erythrocyte

Row | SMILES | % Inhibition
1 | O=C(CN1C[C@@H](c2ccccc2)Oc2ccccc2C1=O)Nc1ccccc1 | -16%
2 | COc1cccc(S(=O)(=O)N2CCC(OCCOc3ccccc3)CC2)c1 | 0%
3 | CC[C@@H](CCNS(=O)(=O)c1cn(C(F)F)nc1C)n1ccc(C(F)(F)F)n1 | -8%
4 | Cc1cc(=O)[nH]c(-n2nc(C3CC3)cc2NC(=O)c2ccc(C(C)(C)C)cc2)n1 | 57%
5 | Cc1cc([C@H](Nc2ccccn2)c2cccnc2)c(NC(=O)c2ccccc2)s1 | 2%
6 | CN1CCN(CCc2nc(-c3ccc4cc[nH]c4c3)no2)CC1 | -4%
7 | CCc1ccc(C2=Nc3cccnc3N(CC(=O)Nc3c(C)cc(C)cc3C)C(=O)C2)cc1 | -4%
8 | Cc1cc2nnc(-c3nc4ccccc4[nH]3)c(N)n2n1 | -10%
9 | Brc1cncnc1N1CCC[C@H](c2nnn[nH]2)C1 | -15%
10 | CCCNC(=O)C1=Cc2ccccc2OC=C1 | -9%
11 | O=C(Cn1ccnc1)N1CCCCCC1CC(O)c1ccccc1 (stereo unspecified) | 0%
12 | CCc1nnc(COC(=O)c2csc(NC)n2)o1 | 6%
13 | CC(C)c1cccc(Nc2nc3ccncc3n(C(C)C)c2=O)c1 | 95%
14 | CC(=O)N1CCc2cc(-c3ccc(C(=O)NCCC(C)C)cc3)ccc21 | 2%
15 | COc1cccc(-c2nn(-c3nc(-c4ccccc4)cc(C(F)(F)F)n3)c(-c3cccc(OC)c3)c2Cl)c1 | 54%
16 | O=C(NCC1CCCCC1)c1cn[nH]c1-c1ccccc1 | -4%
17 | O=C(COc1ccccc1)Nc1ccc2c(c1)C(O)=Nc1cccnc1O2 | 58%
18 | CC(C)(C)CC(=O)Nc1ccc2c(c1)C(N1CCCCC1)=Nc1ccccc1O2 | -13%
19 | COc1ccccc1CN1COc2cc3c(cc2C1)OCO3 | 22%
20 | S=c1cc(-c2ccccc2)n(Cc2ccco2)c2c1CCCC2 | 38%
21 | Cc1nsc2ncc(C(=O)N3CCC(C)CC3)c(N3CCC(C(=O)Nc4cc(F)ccc4F)CC3)c12 | 60%
22 | CC(=O)N(Cc1ccc2c(c1)OCO2)c1cccc(-c2nc3ccccc3o2)c1 | -1%
23 | COc1cc(Br)ccc1C1NC(=O)C2COCCN21 (stereo unspecified) | 7%
24 | COc1ccc(CCNC(=O)c2c(C)noc2-c2ccncc2)cc1OC | 1%
25 | CCN1CCN(C2CCN(c3ncc(F)c(OC)n3)CC2)CC1 | 48%
26 | N#Cc1ccc(NCCc2ccc(O)cc2)cn1 | -9%

Row | SMILES | % Inhibition
27 | Cc1ccc(NS(=O)(=O)c2ccc(NC(=O)Cc3ccccc3)cc2)cc1C | 2%
28 | COc1ccc(-c2cc(C(=O)NC3CCN(C(C)C)CC3)c3ccccc3n2)cc1OC | -7%
29 | CC1([C@@](O)(C#CC[N+]2(C)CCCCC2)c2ccccc2)CCCC1 | 50%
30 | Cn1c(-c2ccc(Br)cc2)cn2cc(-c3ccc(Cl)cc3)nc12 | -5%
31 | C[C@H](Oc1ccccc1)C(=O)N1CCC(c2nc(-c3ccc4c(c3)OCO4)no2)CC1 | 6%
32 | O=C(Nc1nc2cccc(Cl)c2o1)c1cccc(F)c1 | 92%
33 | Cc1cccc(OCc2nn3c([C@H]4CCCN(S(C)(=O)=O)C4)nnc3s2)c1 | -6%
34 | Cc1noc(C)c1CN1CCNC(=O)CC1 | -11%
35 | CCN1CCN(c2cccc(NC(=O)c3ccc4[nH]c5ccccc5c(=O)c4c3)c2)CC1 | 93%
36 | COc1ccc(C(=O)N2c3ncnn3C(c3ccccc3)CC2c2ccc(C)cc2)cc1OC (stereo unspecified) | 78%
37 | Cc1ccc(CNC(=O)c2nc(-c3ccncc3)cs2)o1 | 7%
38 | COc1ccccc1C(=O)Nc1ccc(N2CCCN(C)CC2)cc1C(=O)O | -12%
39 | Cc1ccc(Cl)c2ccc(NC(=O)CCNC(N)=O)nc12 | 0%
40 | COc1cccc(-c2cc(C(=O)Nc3cc(Cl)ccc3C)c3c(C)nn(C)c3n2)c1 | -15%
41 | CCn1nccc1CNc1cc(Cl)cc2c1OCC2 | -8%
42 | O=C(Nc1cnc(-n2ccnc2)nc1)C(c1ccccc1)c1ccccc1 | 36%
43 | COc1ccccc1CNC(=O)c1nnn(-c2ccc3noc(-c4ccc(Cl)cc4)c3c2)c1C | -1%
44 | CCc1ccccc1NC(=O)c1sccc1S(=O)(=O)N1CCc2ccccc2C1 | 2%
45 | O=C(CCn1nc(-c2cccc(Cl)c2)ccc1=O)NCc1ccc(F)cc1F | -2%
46 | CCCC(=O)N1CCN(c2c(C)n(-c3ccccc3)c(=O)n(C)c2=O)CC1 | 2%
47 | Cc1c(-c2nn(-c3ccccc3)c(-c3cnn(C)c3C)c2Cl)cnn1C | -4%
48 | COc1cc(NC(=O)CN2C(=O)N[C@](C)(c3ccc4c(c3)OCCO4)C2=O)c(OC)cc1Cl | 2%
49 | CCn1cc(C(=O)Nc2ccc(C(=O)N3CCCCC3)cc2)cn1 | 1%
50 | CC(C)n1nccc1N1C(=O)N[C@@H](CC(F)(F)F)C1=O | 0%
51 | Cc1ccc(-n2nc(C)cc2NC(=O)CN2CCCN(c3ccc(C(F)(F)F)cn3)CC2)cc1 | 6%
52 | CCC[C@]1(C)NC(=O)N(c2csc(-c3ccccc3)n2)C1=O | -3%

Row | SMILES | % Inhibition
53 | Cc1ccc(S(=O)(=O)N(CC(=O)NC2CCN(C)CC2)c2cccc(Cl)c2)cc1 | -7%
54 | C[C@](O)(CCc1ccccc1)C(=O)NCCc1ncc[nH]1 | 3%
55 | C[C@@H](NC(=O)Nc1ccc(Cl)c(Cl)c1)C(=O)O | 5%
56 | N#Cc1cc(S(=O)(=O)NCCN(C2CC2)S(=O)(=O)c2ccc(Cl)c(C#N)c2)ccc1Cl | 75%
57 | Cc1ccc(O)c(CNc2ccc3c(c2)OCC3(C)C)n1 | -7%
58 | COc1ccsc1S(=O)(=O)N1CCC(n2ccnc2)CC1 | -3%
59 | O=C(N1CCCN(c2nc3ccccc3nc2-c2ccccc2)CC1)C(Cl)(Cl)Cl | 46%
60 | Cn1nc(C(=O)Nc2nnc[nH]2)ccc1=O | 4%
61 | O=C(Nc1cccc(C(F)(F)F)c1)C(Oc1ccccc1)Oc1ccccc1 | -20%
62 | CCNC(=O)c1nc(-c2ccncc2)cs1 | -21%
63 | CC(C)[C@@H]1CN(C(=O)c2ccncc2)c2ccccc2N1 | -7%
64 | Cc1ccc(Cn2cnc(NC(=O)CCn3c(=O)cc(C(F)F)c4cn(C)nc43)n2)cc1 | -8%
65 | CN(CC(F)(F)F)S(=O)(=O)c1ccc(C(=O)O)cc1 | -5%
66 | COc1ccc(-n2c(C)nn(Cc3ccccc3)c2=O)cc1 | -11%
67 | NC(=O)c1ccccc1NC(=O)C1CCN(c2cc(C3CC3)ncn2)CC1 | 53%
68 | c1cc(-c2noc(C3CC3)n2)nc(N2CCNCC2)n1 | -12%
69 | COC(=O)C1=C(C(=O)OC)SC(=C2C(=S)C(C)(C)N(C(=O)c3cccnc3)c3c(C)cc(C)cc32)S1 | 4%
70 | Cc1cc(CS(=O)(=O)NCCOc2ccc(Cl)cc2)on1 | 2%
71 | CC(C)n1nccc1NC(=O)c1c[nH]c2ccc(F)cc2c1=O | -1%
72 | O=C(O)C1Cc2c([nH]c3ccccc23)C(/C=C/c2ccccc2)N1 (stereo unspecified) | -1%
73 | C=CCC(N)(CC=C)c1ccc(C)cc1 | -6%
74 | CC1CC(C)(C)CCC1NC(=O)NC1CCN(C)C1=O (stereo unspecified) | -4%
75 | Cc1ccc(S(=O)(=O)Nc2ccc(Br)cc2C(=O)Nc2ccc(Oc3ccc(Br)c4ccccc34)c(Cl)c2)cc1 | 6%
76 | Cc1csc([C@@H](C#N)C(=O)c2ccncc2)n1 | -11%
77 | CCOC(=O)c1c(C(F)(F)F)[nH]n2c(C(F)F)nnc12 | -3%
78 | COc1cccc(CNC(=O)Cn2c(=O)n(Cc3cccc(OC)c3)c(=O)c3sccc32)c1 | 2%

Row | SMILES | % Inhibition
79 | Cn1nc(C(F)(F)F)cc1B1OC(C)(C)C(C)(C)O1 | 4%
80 | COc1cc([C@H](CC(=O)NC2CCN(Cc3ccccc3)CC2)N2Cc3ccccc3C2=O)cc(OC)c1OC | 33%
81 | COC(=O)COc1nonc1-c1ccccc1 | 7%
82 | N#Cc1ccc(N[C@H]2CCCN(Cc3ccc(F)cc3F)C2=O)cn1 | -10%
83 | COc1ccc(CC(=O)N(c2ccccc2)c2ccccc2)cc1 | 21%
84 | Cc1nn(C)c(C)c1-c1cc(C(=O)Nc2cc(F)ccc2F)c2c(C)nn(C)c2n1 | -5%
85 | COCCN(CC1CN(Cc2ccccc2OC)CC1c1ccccc1OC)C(=O)COC (stereo unspecified) | -2%
86 | NC(=O)CN1CCC2(CC1)NC(c1ccc(OC(F)(F)F)cc1)=NO2 | 0%
87 | COCCCn1c(=O)c2ccccc2n(CC(=O)N2CCc3ccccc32)c1=O | -8%
88 | Cc1cc(C)n(-c2nc(Nc3ccc(Cl)cc3)nc(Nc3ccc(Cl)cc3)n2)n1 | 82%
89 | COCCN(CC1CN(Cc2cccs2)CC1c1cccc(F)c1)C(=O)C(C)C (stereo unspecified) | -3%
90 | CC(C)CNC(=O)N1CCCC[C@H]1c1noc(COc2ccc(F)cc2)n1 | -9%
91 | O=C(CCn1nc(-c2ccc3c(c2)OCO3)ccc1=O)NC1CCCCC1 | -10%
92 | Cc1cc(NC(=O)C(=O)Nc2cnn(CCC(C)C)c2C)n(C)n1 | -7%
93 | Cc1nn(C)c(Cl)c1NC(=O)OCc1ccc(F)cc1 | -4%
94 | COc1ccc(CCNC(=O)CCCC(=O)NCc2ccccc2)cc1OC | -14%
95 | COC(=O)c1nc2ccccc2c(-c2cn(-c3ccc(C(F)(F)F)cc3)nn2)c1C(=O)OC | 1%
96 | CC(C)(C)c1ccc(C(=O)N[C@H]2C[C@@H]3CC[C@H]2C3)cc1 | 8%
97 | CCc1ccc(NC(=O)c2sc3nc(C)c(C(=O)Nc4ccc(C)cc4C)c(-c4ccccc4Cl)c3c2N)cc1 | 16%
98 | COc1ccc(CC(=O)Nc2cc(C)n(-c3cccc(Cl)c3)n2)cc1 | 81%
99 | Oc1nc(-c2cccc(C(F)(F)F)c2)sc1-c1ccccc1 | 0%
100 | COc1ccc(C)c2sc(N(CCCn3ccnc3)C(=O)Cc3ccc(F)cc3)nc12 | 79%
101 | Cc1c(-c2nn(-c3nc(C4CC4)cc(C(F)(F)F)n3)c(-c3cnn(C)c3C)c2Cl)cnn1C | 69%
